Data taken from PubChem BioAssay (NCATS).
Where “and” joins values, the source holds several entries; their conditions need not be identical. Equal entries are not always repeated. Inconclusive results are not listed. Calls of active or inactive are those of the source. Calls come from the whole dose curve; as a rule, active = well fitted curve in the direction sought with a large enough effect; inconclusive = small, poorly fitted or top-dose-only effect, or another doubt; inactive = no such curve, though single readings can be large; an effect the other way counts as inactive or inconclusive.

How the values were obtained:
CRL-7250 = normal cell line; test: Cytotoxic Profiling of Annotated Libraries Using Quantitative High-Throughput Screening (AID 1296008); details: Five cell lines viability, CellTiter-Glo ATP luminescence, 48-72 h; max response: hits give low values; note: nearly all actives have a fitted effect of over 60% in size; note: potency is the fitted concentration of half-maximal effect
In short: (§1)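 Cells exposed to compounds for 48 or 72 hr at 37 degrees Celsius. Viability read as ATP-coupled luminescence with CellTiter-Glo after 10 min at room temperature.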

HaCat [1] = test: as above; details: Five cell lines viability, CellTiter-Glo ATP luminescence, 48-72 h; max response: hits give low values
In short: as §1

KB-3-1 = test: as above; details: Five cell lines viability, CellTiter-Glo ATP luminescence, 48-72 h; max response: hits give low values
In short: as §1

NIH3T3 [2] = test: as above; details: Five cell lines viability, CellTiter-Glo ATP luminescence, 48-72 h; max response: hits give low values
In short: as §1

HACAT [3] = test: qHTS assay to identify novel small-molecules to repurpose for Merkel cell carcinoma treatment (AID 1296009); details: MCC and control cell lines, CellTiter-Glo viability, 72 h; at 44.8 µM (top of the series) unless noted; note: nearly all actives have a fitted effect of over 60% in size; note: potency is the fitted concentration of half-maximal effect
In short: (§2)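 CellTiter-Glo luminescence after 72 hr compound exposure at 37 degree celsius gave cell viability. Libraries NPC and MIPE were run as 8- and 11-point dose responses; RLUs normalized to DMSO (negative) and no-cell (cytotoxicity) controls.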

MCC-13 = test: as above; details: MCC and control cell lines, CellTiter-Glo viability, 72 h; series mostly up to 46 µM
In short: as §2

MCC-26 = test: as above; details: MCC and control cell lines, CellTiter-Glo viability, 72 h; series mostly up to 46 µM
In short: as §2

MKL-1 = test: as above; details: MCC and control cell lines, CellTiter-Glo viability, 72 h; series mostly up to 46 µM
In short: as §2

MKL-2 = test: as above; details: MCC and control cell lines, CellTiter-Glo viability, 72 h; series mostly up to 46 µM
In short: as §2

NIH3T3 [4] = test: as above; details: MCC and control cell lines, CellTiter-Glo viability, 72 h; at 44.8 µM (top of the series) unless noted
In short: as §2

UISO = test: as above; details: MCC and control cell lines, CellTiter-Glo viability, 72 h; series mostly up to 46 µM
In short: as §2

WaGa = test: as above; details: MCC and control cell lines, CellTiter-Glo viability, 72 h; series mostly up to 46 µM
In short: as §2

C33A = test: Primary qHTS to identify gynecologic anti-cancer compounds using libraries of approved drugs and bioactive compounds (AID 1345084); details: Gynecologic cancer cell panel viability, ATPlite luminescence, 48 h; series mostly up to 57.5 µM; note: nearly all actives have a fitted effect of over 55% in size
In short: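 Cytotoxicity screen measuring ATP content by luciferase luminescence. Each compound is applied at five concentrations for 48 h at 37 C with 5% CO2.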

HEK293 = test: Cytotoxic Profiling of Annotated Libraries Using Quantitative High-Throughput Screening (AID 1296008); details: Five cell lines viability, CellTiter-Glo ATP luminescence, 48-72 h; max response: hits give low values; note: nearly all actives have a fitted effect of over 60% in size; note: potency is the fitted concentration of half-maximal effect
In short: as §1
% is set by controls: 0 for no effect and ±100 for the full control effect.

CCN(CC)C(=O)c1ccc(C2=CC3(CCNCC3)Oc3cccc(O)c32)cc1
inactive: max response (CRL-7250) 3.09% and -1.02% | max response (HaCat [1]) -0.307% | outcome (HaCat [1]) | max response (KB-3-1) 5.76% and 9.58% | max response (NIH3T3 [2]) 0.128% | outcome (NIH3T3 [2]) | outcome (HACAT [3]) | Potency (MCC-13) | Potency (MCC-26) | Potency (MKL-1) | Potency (MKL-2) | outcome (NIH3T3 [4]) | Potency (UISO) | Potency (WaGa) | Potency (C33A)

C[N+](C)(C)CC(=O)O
inactive: max response (HEK293) -2.82% | max response (HaCat [1]) 3.56% | max response (KB-3-1) -11.7% and 3.15%

CC(C)Oc1cccc(NC(=O)c2ccccc2C(F)(F)F)c1
active: Potency (CRL-7250) 54.5 µM | Potency (WaGa) 38.6 µM
inactive: max response (KB-3-1) -12.9% | Potency (MCC-13) | Potency (MCC-26) | Potency (MKL-1)

CC[C@@H]1[C@@H](C)O[C@@](O)([C@@H](C)[C@H](O)[C@H](C)[C@H]2OC(=O)C=CC=C[C@@H](C)[C@@H]([C@@H](C)[C@@H](O)[C@H](C)[C@@]3(O)C[C@H](O[C@H]4C[C@H](O)[C@H](O)[C@H](C)O4)[C@H](CC)[C@@H](C)O3)OC(=O)C=CC=C[C@@H]2C)C[C@H]1O[C@H]1C[C@H](O)[C@H](O)[C@H](C)O1
active: Potency (HEK293) 1.18 µM | Potency (HaCat [1]) 3.32 µM | Potency (KB-3-1) 5.9 µM | Potency (NIH3T3 [2]) 1.66 µM | Potency (MCC-13) 16.6 µM | Potency (MCC-26) 8.33 µM | Potency (MKL-1) 14.8 µM | Potency (UISO) 8.33 µM | Potency (WaGa) 2.64 µM
